PMC7862700, “An all-to-all approach to the identification of sequence-specific readers for epigenetic DNA modifications on cytosine”

What was measured:
Test in all cases: DAPPL (digital affinity profiling via proximity ligation, sequencing); 10 mM Tris-HCl pH 7.5, 50 mM NaCl, 1 mM DTT, 4% glycerol, room temperature, 30 min; GST-TFs on glutathione beads, 16-mer random dsDNA library, 0.1% formaldehyde crosslink after washing; high values mean tight binding
Conditions in all cases: protein: recombinant; tags: N-terminal GST; dsDNA, one strand shown
[1] = target: T1, GABPA (Homo sapiens, UniProt Q06546 1-454)
T1 sequence: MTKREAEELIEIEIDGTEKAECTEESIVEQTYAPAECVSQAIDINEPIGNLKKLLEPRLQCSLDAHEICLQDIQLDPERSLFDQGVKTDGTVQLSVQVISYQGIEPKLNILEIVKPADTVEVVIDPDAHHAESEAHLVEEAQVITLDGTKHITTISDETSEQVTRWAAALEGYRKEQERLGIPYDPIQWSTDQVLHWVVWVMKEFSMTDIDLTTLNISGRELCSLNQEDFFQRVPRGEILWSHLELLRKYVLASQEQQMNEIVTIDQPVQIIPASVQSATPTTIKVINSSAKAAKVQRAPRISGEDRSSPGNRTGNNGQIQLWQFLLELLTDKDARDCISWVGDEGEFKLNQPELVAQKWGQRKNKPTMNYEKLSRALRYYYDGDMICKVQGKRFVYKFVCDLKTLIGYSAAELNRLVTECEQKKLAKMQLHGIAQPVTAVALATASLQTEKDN
Method in brief: (§1)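 GST fusions of human transcription factors were expressed in yeast and captured with glutathione beads. Once given DNA barcodes and pooled alongside a tag-only sample, they were incubated for 30 min at room temperature with 200 nmole of a random double-stranded 16-mer DNA library in Tris/NaCl/DTT/glycerol buffer, then washed, crosslinked (0.1% formaldehyde), proximity-ligated, PCR-amplified and sequenced on an Illumina NextSeq500. The binding signal of each hexamer is its read frequency for a factor divided by its frequency for the tag-only sample.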

[2] = target: T2, ERG (Homo sapiens, UniProt P11308 1-479)
T2 sequence: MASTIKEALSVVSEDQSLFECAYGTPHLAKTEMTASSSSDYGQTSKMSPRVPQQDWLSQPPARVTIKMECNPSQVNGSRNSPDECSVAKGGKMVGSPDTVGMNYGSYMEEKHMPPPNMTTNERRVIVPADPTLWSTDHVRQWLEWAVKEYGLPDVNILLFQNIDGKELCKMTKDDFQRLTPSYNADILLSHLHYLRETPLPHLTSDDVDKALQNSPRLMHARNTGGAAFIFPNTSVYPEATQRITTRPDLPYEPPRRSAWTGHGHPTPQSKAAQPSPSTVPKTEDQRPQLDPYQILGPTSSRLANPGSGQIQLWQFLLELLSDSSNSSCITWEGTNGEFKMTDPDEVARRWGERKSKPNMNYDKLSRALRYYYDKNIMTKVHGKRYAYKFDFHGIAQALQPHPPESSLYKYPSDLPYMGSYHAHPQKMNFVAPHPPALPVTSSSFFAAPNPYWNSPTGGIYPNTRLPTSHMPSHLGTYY
Method in brief: as §1

[3] = target: ETV5 (Homo sapiens, UniProt P41161 1-510)
Sequence of ETV5 (P41161 whole entry): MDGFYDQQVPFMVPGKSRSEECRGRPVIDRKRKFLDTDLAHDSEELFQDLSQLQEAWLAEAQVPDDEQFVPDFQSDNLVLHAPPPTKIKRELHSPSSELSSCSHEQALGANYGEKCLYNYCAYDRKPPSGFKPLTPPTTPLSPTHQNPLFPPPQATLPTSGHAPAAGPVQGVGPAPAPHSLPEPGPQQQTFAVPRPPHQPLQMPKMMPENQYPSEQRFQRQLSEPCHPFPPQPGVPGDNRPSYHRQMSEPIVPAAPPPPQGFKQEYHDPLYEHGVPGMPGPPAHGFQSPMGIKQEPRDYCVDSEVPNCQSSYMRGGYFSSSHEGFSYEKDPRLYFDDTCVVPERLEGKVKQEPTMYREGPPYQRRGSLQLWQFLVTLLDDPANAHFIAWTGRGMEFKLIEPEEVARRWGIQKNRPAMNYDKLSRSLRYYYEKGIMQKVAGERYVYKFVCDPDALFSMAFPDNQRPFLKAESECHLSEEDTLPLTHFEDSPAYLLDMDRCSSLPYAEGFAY
Method in brief: as §1

[4] = target: ELF4 (Homo sapiens, UniProt Q99607 1-663)
Sequence of ELF4 (Q99607 whole entry): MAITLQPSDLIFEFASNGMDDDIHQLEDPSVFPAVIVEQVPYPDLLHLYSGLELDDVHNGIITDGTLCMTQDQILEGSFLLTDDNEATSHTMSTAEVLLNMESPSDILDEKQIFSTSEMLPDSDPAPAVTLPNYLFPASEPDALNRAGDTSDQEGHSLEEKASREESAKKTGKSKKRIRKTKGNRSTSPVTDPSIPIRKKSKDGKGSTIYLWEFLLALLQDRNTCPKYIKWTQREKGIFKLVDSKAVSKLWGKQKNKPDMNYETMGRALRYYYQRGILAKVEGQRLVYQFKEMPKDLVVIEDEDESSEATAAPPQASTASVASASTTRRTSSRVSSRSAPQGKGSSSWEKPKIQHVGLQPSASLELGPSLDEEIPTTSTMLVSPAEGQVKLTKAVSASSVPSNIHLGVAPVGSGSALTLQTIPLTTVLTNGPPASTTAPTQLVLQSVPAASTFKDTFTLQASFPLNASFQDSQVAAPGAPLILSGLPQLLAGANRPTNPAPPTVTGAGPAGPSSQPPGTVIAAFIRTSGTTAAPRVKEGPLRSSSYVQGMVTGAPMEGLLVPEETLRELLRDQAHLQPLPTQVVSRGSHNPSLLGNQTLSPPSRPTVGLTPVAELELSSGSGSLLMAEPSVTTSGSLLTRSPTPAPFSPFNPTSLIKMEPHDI
Method in brief: as §1

[5] = target: T3, ELK4 (Homo sapiens, UniProt P28324-2 1-405)
T3 sequence: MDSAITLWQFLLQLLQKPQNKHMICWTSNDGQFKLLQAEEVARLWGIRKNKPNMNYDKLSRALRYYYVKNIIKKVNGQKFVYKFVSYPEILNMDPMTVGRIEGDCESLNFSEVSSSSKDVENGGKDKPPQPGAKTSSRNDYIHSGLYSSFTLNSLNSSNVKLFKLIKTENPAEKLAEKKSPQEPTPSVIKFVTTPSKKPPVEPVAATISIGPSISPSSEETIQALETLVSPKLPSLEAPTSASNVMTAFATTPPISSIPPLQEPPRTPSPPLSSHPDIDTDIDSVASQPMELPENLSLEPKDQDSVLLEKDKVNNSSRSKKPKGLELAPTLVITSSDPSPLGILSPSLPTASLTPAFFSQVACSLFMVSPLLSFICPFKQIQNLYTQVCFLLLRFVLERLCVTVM
Method in brief: as §1

[6] = target: T4, ETV3L (Homo sapiens, UniProt Q6ZN32 1-361)
T4 sequence: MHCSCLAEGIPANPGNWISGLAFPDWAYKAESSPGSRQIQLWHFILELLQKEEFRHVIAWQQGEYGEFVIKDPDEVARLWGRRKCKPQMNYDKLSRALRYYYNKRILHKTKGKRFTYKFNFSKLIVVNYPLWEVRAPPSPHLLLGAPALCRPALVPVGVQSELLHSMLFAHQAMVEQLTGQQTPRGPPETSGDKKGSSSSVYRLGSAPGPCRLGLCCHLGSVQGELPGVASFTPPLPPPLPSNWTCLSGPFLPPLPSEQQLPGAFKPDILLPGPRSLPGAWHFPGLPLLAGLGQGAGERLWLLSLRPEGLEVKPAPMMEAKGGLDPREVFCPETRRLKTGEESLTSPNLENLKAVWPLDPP
Method in brief: as §1

[7] = target: T5, ETV7 (Homo sapiens, UniProt Q9Y603 1-341)
T5 sequence: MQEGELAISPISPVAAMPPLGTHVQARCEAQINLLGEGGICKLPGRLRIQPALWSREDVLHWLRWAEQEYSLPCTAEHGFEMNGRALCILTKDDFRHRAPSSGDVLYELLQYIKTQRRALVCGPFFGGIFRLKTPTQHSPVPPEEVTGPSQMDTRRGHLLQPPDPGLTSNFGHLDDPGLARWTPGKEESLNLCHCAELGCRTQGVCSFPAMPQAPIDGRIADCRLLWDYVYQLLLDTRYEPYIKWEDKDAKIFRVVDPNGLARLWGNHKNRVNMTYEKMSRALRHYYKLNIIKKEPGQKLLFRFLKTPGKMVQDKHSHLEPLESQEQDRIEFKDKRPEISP
Method in brief: as §1

[8] = target: ETV6 (Homo sapiens, UniProt P41212 1-452)
Sequence of ETV6 (P41212 whole entry): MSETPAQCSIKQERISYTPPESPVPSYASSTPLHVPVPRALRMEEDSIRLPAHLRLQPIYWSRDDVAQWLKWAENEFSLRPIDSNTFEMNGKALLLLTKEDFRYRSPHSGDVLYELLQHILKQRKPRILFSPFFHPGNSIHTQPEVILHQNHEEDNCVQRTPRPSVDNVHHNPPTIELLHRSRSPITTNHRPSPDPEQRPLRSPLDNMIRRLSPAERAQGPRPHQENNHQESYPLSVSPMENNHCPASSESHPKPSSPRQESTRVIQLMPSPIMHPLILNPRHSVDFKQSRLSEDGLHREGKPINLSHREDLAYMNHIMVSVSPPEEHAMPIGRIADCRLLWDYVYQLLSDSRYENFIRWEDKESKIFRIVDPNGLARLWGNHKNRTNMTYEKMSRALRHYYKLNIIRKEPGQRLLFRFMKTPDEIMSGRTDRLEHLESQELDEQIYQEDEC
Method in brief: as §1

[9] = target: T6, SPIC (Homo sapiens, UniProt Q8N5J4 1-248)
T6 sequence: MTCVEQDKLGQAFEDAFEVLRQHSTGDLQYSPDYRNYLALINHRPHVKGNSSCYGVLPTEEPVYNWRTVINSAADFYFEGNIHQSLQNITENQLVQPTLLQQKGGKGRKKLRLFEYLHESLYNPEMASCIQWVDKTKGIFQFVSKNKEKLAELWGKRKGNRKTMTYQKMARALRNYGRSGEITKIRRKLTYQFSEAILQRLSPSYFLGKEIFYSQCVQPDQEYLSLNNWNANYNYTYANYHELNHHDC
Method in brief: as §1

[10] = target: T7, ERF (Homo sapiens, UniProt P50548 1-548)
T7 sequence: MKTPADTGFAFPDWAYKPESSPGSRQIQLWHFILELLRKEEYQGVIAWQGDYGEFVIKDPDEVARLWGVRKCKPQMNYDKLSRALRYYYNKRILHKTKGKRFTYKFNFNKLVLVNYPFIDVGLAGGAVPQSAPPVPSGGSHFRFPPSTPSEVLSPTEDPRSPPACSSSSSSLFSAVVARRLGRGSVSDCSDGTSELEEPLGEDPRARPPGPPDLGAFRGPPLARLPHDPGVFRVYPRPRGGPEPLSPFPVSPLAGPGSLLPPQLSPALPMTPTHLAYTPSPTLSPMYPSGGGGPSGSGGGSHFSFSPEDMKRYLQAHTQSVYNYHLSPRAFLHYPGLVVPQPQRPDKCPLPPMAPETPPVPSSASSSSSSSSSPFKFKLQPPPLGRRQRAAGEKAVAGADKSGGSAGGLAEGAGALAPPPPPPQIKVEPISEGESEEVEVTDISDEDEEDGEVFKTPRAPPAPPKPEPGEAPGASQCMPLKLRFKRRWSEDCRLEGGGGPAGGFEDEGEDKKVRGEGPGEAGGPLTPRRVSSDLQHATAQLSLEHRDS
Method in brief: as §1

[11] = target: T8, SPDEF (Homo sapiens, UniProt O95238 1-335)
T8 sequence: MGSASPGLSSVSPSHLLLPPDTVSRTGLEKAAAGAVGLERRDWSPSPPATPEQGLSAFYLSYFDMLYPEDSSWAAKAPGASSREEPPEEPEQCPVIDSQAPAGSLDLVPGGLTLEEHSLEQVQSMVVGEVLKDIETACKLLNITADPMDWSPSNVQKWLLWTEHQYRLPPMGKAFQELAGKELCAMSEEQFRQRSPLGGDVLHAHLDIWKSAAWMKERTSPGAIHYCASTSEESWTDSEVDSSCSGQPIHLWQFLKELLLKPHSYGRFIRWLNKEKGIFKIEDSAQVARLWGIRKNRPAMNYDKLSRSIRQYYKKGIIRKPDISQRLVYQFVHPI
Method in brief: as §1

Row | Sequence | binding signal [1] | binding signal [2] | binding signal [3] | binding signal [4] | binding signal [5] | binding signal [6] | binding signal [7] | binding signal [8] | binding signal [9] | binding signal [10] | binding signal [11]
1 | GTGCCC | 1.01 fold enrichment (6-mer frequency, TF over GST control) | 1.08 fold enrichment (6-mer frequency, TF over GST control) | 1.08 fold enrichment (6-mer frequency, TF over GST control) | 1.03 fold enrichment (6-mer frequency, TF over GST control) | 1.07 fold enrichment (6-mer frequency, TF over GST control) | 1 fold enrichment (6-mer frequency, TF over GST control) | 1.01 fold enrichment (6-mer frequency, TF over GST control) | 1 fold enrichment (6-mer frequency, TF over GST control) |  |  | 
2 | CTGTAG | 1.03 fold enrichment (6-mer frequency, TF over GST control) |  | 1.02 fold enrichment (6-mer frequency, TF over GST control) |  |  |  |  |  | 1.08 fold enrichment (6-mer frequency, TF over GST control) | 1.02 fold enrichment (6-mer frequency, TF over GST control) | 1.03 fold enrichment (6-mer frequency, TF over GST control)
